Measurements published in PubChem BioAssay (EPA / NIEHS).
Records with an inconclusive call do not appear. The source made the active and inactive calls. Rule for the calls, unless noted: active = hit-call score of the fitted dose curve at least 0.9, where 1 is the maximum; inactive = score below 0.9.

Tests used:
[1] = ACEA_ER_80hr: ACEA Biosciences xCELLigence Real-Time Cell Analysis on Estrogen Receptor Agonism for Proliferation (AID 2282667; active = hit-call score of the fitted dose curve at least 0.9, where 1 is the maximum); conditions: T47D proliferation, impedance (xCELLigence), 80 h
Procedure, shortened: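 Impedance readout (RT-CES) of T47D proliferation at 80 h post-dose; gain of signal vs DMSO baseline. Compounds: 8 conc, 1:4 serial, top 100 uM final, ≤0.5% DMSO; biological duplicate.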

[2] = ATG_CRE_CIS: Attagene CIS-FACTORIAL HepG2 Assay for human cAMP Responsive Element (CRE) binding protein 3 (AID 2282926); conditions: HepG2 CRE cis-reporter, Attagene multiplexed mRNA; actives raise or lower the signal
Procedure, shortened: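 Endogenous CRE-binding activity in HepG2 is reported through a cis-regulated transfected reporter. Following a day of exposure, mRNA levels are determined by reverse transcription PCR and fluorescent fragment analysis; fits run in both directions versus DMSO.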

[3] = biological target: CCAAT/enhancer-binding protein beta (Homo sapiens) (UniProt P17676); assay: ATG_C_EBP_CIS: Attagene CIS-FACTORIAL HepG2 Assay for human CCAAT/Enhancer Binding Protein (C/EBP) beta (AID 2282927); conditions: HepG2 Attagene cis-factorial transcription factor reporter; actives raise or lower the signal
Procedure, shortened: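 RT-PCR/capillary electrophoresis fluorescence of reporter mRNA, 24 h post-dose, in HepG2 cells carrying transfected cis-promoter reporter units. Bidirectional curve fitting against DMSO baseline captures gain or loss of signal.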

[4] = ATG_CMV_CIS: Attagene CIS-FACTORIAL HepG2 Assay for human CMV (Internal Marker) (AID 2282928); conditions: HepG2 CMV promoter reporter, transcription factor profiling; actives raise or lower the signal;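 note: endpoint acts as a background internal control marker rather than a target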
Procedure, shortened: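 Cell system: HepG2, transiently transfected multiple reporter units under cis promoters. Exposure: 24 h. Detection: RT-PCR, FAM labeling, HpaI digestion, capillary electrophoresis. Analysis: bidirectional, DMSO baseline.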

[5] = ATG_DR4_LXR_CIS: Attagene CIS-FACTORIAL HepG2 Assay for human Liver X Receptor (LXR), DR4 submotif (AID 2282929); conditions: HepG2 Attagene DR4 cis-reporter, mRNA transcription; actives raise or lower the signal
Procedure, shortened: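 Endogenous factor activity at a DR4 cis-element is read as reporter mRNA in transiently transfected HepG2 cells. Exposure lasts 24 h; transcripts are amplified, fluorescently labelled and sized by capillary electrophoresis, with DMSO as baseline.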

[6] = biological target: Aryl hydrocarbon receptor (Homo sapiens) (UniProt P35869); assay: ATG_Ahr_CIS: Attagene CIS-FACTORIAL HepG2 Assay for human Aryl Hydrocarbon Receptor (Ahr) (AID 2282930); conditions: HepG2 AhR cis-factorial reporter transcription; actives raise or lower the signal
Procedure, shortened: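 HepG2 cells transiently transfected with cis-element-driven multiplexed reporter transcription units; endogenous transcription factor activity measured as reporter mRNA 24 h after dosing. RT-PCR, 6-FAM labelling, HpaI digestion, capillary electrophoresis; bidirectional fitting versus DMSO baseline.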

[7] = ATG_AP_1_CIS: Attagene CIS-FACTORIAL HepG2 Assay for human Activator Protein 1 (AP-1) (AID 2282931); conditions: HepG2 Attagene cis-factorial AP-1 reporter mRNA; actives raise or lower the signal
Procedure, shortened: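 Fluorescence of labelled PCR fragments separated by capillary electrophoresis gives reporter mRNA levels. HepG2 with transfected cis-regulated reporter units, 24 h exposure; DMSO serves as baseline for bidirectional curve fits.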

[8] = ATG_AP_2_CIS: Attagene CIS-FACTORIAL HepG2 Assay for human Activator Protein 2 (AP-2) (AID 2282932); conditions: HepG2 AP-2 cis-reporter, Attagene transcription factor profiling; actives raise or lower the signal
Procedure, shortened: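 Bidirectional curve fitting against DMSO was applied to reporter mRNA signals from HepG2 cells 24 h after dosing. Cis-promoter reporter units, transiently transfected, were read by RT-PCR plus capillary electrophoresis.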

[9] = ATG_BRE_CIS: Attagene CIS-FACTORIAL HepG2 Assay for human Bone Morphogenetic Protein (BMP) Response Element (BRE) (AID 2282933); conditions: HepG2 BMP response element reporter, Attagene transcription factor profiling; actives raise or lower the signal
Procedure, shortened: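 Endogenous transcription factor activity at a BMP response element was monitored in transfected HepG2 cells 24 h after dosing. Fluorescent RT-PCR products were resolved by capillary electrophoresis, and activity was fitted in both directions versus DMSO.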

[10] = biological target: Retinoic acid receptor alpha (Homo sapiens) (UniProt P10276); assay: ATG_DR5_RAR_CIS: Attagene CIS-FACTORIAL HepG2 Assay for human Retinoic Acid Receptor Alpha (RARE), DR5 submotif (AID 2282934); conditions: HepG2 Attagene cis-factorial RARE DR5 reporter, mRNA; actives raise or lower the signal;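 for AC50: reporter responds to endogenous RAR alpha beta and gamma in HepG2 not RARA alone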
Procedure, shortened: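 HepG2 cells transiently transfected with multiplexed reporter units under cis (DR5 RARE) promoters, so endogenous transcription factor activity is measured. After 24 h compound exposure, reporter mRNA is quantified by RT-PCR with fluorescent labelling and capillary electrophoresis; bidirectional fitting versus DMSO.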

[11] = biological target: Transcription factor E2F1 (Homo sapiens) (UniProt Q01094); assay: ATG_E2F_CIS: Attagene CIS-FACTORIAL HepG2 Assay for human E2F Transcription Factor 1 (AID 2282935); conditions: HepG2 Attagene cis-reporter, E2F reporter RNA transcripts; actives raise or lower the signal
Procedure, shortened: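 Multiplexed cis-reporter assay: HepG2, transient transfection, 24 h dosing, mRNA quantitation by labeled RT-PCR and CE.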

[12] = ATG_E_Box_CIS: Attagene CIS-FACTORIAL HepG2 Assay for human Enhancer Box (E-box) (AID 2282936); conditions: HepG2 E-box cis-reporter transcription, actives raise or lower the signal
Procedure, shortened: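 Multiplexed CIS reporter system in transiently transfected HepG2 cells measures native transcription factor activity. Reporter RNA after 24 h exposure is profiled by RT-PCR-capillary electrophoresis.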

[13] = ATG_M_61_CIS: Attagene CIS-FACTORIAL HepG2 Assay for M61 Transcription Factor (Internal Marker) (AID 2282937); conditions: HepG2 Attagene CIS-FACTORIAL M61 internal marker reporter; actives raise or lower the signal
Procedure, shortened: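 This endpoint serves as an internal background control within a multiplexed HepG2 cis-reporter panel. Cells are exposed for 24 h; reporter mRNA is amplified, fluorescently labelled and sized by capillary electrophoresis, with DMSO as negative control.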

[14] = ATG_EGR_CIS: Attagene CIS-FACTORIAL HepG2 Assay for human Early Growth Response 1 (EGR1) (AID 2282938); conditions: HepG2 Attagene CIS-FACTORIAL EGR reporter mRNA; actives raise or lower the signal
Procedure, shortened: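 HepG2, transient MRTU transfection (cis promoters), 24 h compound. RNA → RT (oligo-dT) → PCR → 6-FAM labelling → HpaI cut → CE fluorescence. Bidirectional fit, DMSO baseline.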

[15] = ATG_M_19_CIS: Attagene CIS-FACTORIAL HepG2 Assay for M19 Transcription Factor (Internal Marker) (AID 2282939); conditions: HepG2 Attagene CIS-FACTORIAL M19 internal marker reporter; actives raise or lower the signal
Procedure, shortened: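 Background-control endpoint from a multiplexed HepG2 reporter panel. Cells carrying cis-regulated reporter constructs are treated 24 h, then reporter transcripts are amplified, fluorescently labelled and sized by capillary electrophoresis. DMSO defines baseline.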

[16] = ATG_ERE_CIS: Attagene CIS-FACTORIAL HepG2 Assay for Estrogen Response Element (ERE) (AID 2282940); conditions: HepG2 ERE cis-reporter, Attagene RNA transcript; actives raise or lower the signal
Procedure, shortened: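 Cells used were human hepatoma HepG2, transfected with multiple reporter transcription units under cis-regulatory promoters. Reporter mRNA, read 24 h post-dosing via fluorescent RT-PCR products on capillary electrophoresis, was fitted bidirectionally relative to DMSO.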

[17] = ATG_Ets_CIS: Attagene CIS-FACTORIAL HepG2 Assay for human Erythroblast Transformation Specific (ETS) (AID 2282941); conditions: HepG2 ETS cis-reporter transcription, actives raise or lower the signal
Procedure, shortened: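 After transient cis-reporter transfection, HepG2 cells receive test chemical for 24 h. Reporter mRNA levels, measured by RT-PCR and capillary electrophoresis fluorescence, are analysed bidirectionally relative to the DMSO baseline.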

[18] = biological target: Hepatocyte nuclear factor 3-beta (Homo sapiens) (UniProt Q9Y261); assay: ATG_FoxA2_CIS: Attagene CIS-FACTORIAL HepG2 Assay for human Forkhead box A2 (FOXA2) (AID 2282942); conditions: HepG2 cis-reporter transcription factor activity, 24 h; actives raise or lower the signal
Procedure, shortened: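 Cells: HepG2, transient multiplex reporter transfection. Exposure 24 h. Detection: reporter-specific RT-PCR, fluorescent labelling, restriction digest, capillary electrophoresis. Analysis: bidirectional curve fit, DMSO as negative control.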

[19] = ATG_FoxO_CIS: Attagene CIS-FACTORIAL HepG2 Assay for human Forkhead box O (FoxO) (AID 2282943); conditions: HepG2 Attagene cis-reporter, FoxO element, mRNA; actives raise or lower the signal
Procedure, shortened: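 HepG2 cells transiently transfected with cis-promoter-driven multiple reporter transcription units; 24 h after chemical dosing, reporter mRNA quantified by RT-PCR, fluorescent primer extension, HpaI digestion and capillary electrophoresis. Bidirectional fitting versus DMSO baseline.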

[20] = ATG_GATA_CIS: Attagene CIS-FACTORIAL HepG2 Assay for human GATA Binding Protein (AID 2282944); conditions: HepG2 GATA cis-element reporter, Attagene multiplex mRNA; actives raise or lower the signal
Procedure, shortened: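 Endogenous transcription factor activity was captured through cis-promoter-driven reporters in transfected HepG2 cells. After 24 h exposure, reporter transcripts were quantified by RT-PCR with fluorescent capillary electrophoresis, and responses fitted both directions against DMSO.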

Measured: AC50

Hepatocyte nuclear factor 3-beta (Homo sapiens), sequence (Q9Y261 whole entry, looked up): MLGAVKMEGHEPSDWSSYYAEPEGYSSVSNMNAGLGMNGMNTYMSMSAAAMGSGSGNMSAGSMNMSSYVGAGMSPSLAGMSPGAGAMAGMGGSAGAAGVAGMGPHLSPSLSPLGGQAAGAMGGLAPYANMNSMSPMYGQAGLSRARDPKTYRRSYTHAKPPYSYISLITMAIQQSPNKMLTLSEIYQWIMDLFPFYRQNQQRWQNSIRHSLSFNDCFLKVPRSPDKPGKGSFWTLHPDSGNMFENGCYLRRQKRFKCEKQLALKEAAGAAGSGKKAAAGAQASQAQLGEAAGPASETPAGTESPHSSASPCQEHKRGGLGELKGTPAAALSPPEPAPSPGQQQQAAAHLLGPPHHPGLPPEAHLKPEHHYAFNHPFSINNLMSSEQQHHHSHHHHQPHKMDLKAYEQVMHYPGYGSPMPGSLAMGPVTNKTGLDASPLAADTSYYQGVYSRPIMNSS
Transcription factor E2F1 (Homo sapiens), sequence (Q01094 whole entry, looked up): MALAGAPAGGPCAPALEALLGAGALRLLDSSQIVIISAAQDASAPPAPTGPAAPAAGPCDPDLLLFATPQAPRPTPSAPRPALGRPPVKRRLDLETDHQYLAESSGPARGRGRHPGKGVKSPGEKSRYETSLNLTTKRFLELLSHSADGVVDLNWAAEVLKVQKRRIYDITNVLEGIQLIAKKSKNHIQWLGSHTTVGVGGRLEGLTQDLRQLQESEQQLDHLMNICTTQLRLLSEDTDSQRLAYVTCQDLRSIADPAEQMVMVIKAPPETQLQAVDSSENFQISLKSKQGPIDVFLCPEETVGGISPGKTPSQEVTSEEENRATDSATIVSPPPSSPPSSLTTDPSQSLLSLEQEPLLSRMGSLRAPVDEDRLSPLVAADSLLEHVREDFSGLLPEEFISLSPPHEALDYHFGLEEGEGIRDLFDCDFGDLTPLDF
Retinoic acid receptor alpha (Homo sapiens), sequence (P10276 whole entry, looked up): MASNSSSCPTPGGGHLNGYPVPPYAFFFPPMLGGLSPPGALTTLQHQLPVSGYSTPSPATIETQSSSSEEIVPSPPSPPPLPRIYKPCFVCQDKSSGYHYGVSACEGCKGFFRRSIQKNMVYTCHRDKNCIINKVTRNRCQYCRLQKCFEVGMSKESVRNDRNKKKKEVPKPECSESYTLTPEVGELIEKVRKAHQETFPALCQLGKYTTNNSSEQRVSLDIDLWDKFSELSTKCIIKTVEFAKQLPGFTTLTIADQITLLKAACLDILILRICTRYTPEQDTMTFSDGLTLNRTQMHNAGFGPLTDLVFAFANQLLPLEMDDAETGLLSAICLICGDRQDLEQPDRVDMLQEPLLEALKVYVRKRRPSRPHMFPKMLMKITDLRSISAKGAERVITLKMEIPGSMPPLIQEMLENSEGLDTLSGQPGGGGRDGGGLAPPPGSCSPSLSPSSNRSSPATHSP
CCAAT/enhancer-binding protein beta (Homo sapiens), sequence (P17676 whole entry, looked up): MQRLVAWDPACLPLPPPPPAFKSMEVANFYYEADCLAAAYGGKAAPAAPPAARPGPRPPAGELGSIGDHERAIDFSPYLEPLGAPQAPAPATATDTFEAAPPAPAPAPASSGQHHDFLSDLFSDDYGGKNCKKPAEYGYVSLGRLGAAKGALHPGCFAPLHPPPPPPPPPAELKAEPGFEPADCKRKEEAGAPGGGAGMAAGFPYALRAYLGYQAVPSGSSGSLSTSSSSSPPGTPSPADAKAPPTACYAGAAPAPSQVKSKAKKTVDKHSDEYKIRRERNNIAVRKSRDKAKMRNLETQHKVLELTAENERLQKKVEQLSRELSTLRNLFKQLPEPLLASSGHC
Aryl hydrocarbon receptor (Homo sapiens), sequence (P35869 whole entry, looked up): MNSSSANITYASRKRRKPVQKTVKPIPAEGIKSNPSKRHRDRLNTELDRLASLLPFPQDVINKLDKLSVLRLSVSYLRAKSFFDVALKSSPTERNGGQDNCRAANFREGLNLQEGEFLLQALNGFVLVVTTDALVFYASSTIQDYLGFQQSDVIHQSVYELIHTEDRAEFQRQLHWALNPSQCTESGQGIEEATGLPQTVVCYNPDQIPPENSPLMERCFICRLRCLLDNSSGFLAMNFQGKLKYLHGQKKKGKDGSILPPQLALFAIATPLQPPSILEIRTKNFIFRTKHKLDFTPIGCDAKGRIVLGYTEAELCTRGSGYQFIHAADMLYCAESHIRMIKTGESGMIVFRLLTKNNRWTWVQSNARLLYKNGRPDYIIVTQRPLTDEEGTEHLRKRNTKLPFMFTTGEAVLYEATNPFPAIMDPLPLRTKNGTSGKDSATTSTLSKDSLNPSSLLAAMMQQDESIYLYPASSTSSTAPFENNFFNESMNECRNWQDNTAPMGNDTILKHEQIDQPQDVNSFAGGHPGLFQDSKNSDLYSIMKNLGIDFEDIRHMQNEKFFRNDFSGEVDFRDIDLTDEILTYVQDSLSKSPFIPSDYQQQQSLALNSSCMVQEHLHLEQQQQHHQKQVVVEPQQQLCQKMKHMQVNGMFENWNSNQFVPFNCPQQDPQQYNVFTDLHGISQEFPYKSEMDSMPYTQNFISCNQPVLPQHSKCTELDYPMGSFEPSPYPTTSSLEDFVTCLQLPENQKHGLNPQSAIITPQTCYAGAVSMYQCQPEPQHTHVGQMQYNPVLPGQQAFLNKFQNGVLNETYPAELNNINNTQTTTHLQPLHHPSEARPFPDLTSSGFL

[Cl][Eu]([Cl])[Cl]
active: [16] 51.6 µM
not listed: [20]
inactive: all other assays above

CCCCCCCCCCCCc1ccc(O)cc1
active: [1] 350 nM | [16] 0.146 µM
not listed: [20]
inactive: all other assays above

CCOC(=O)C1=NOC(c2ccccc2)(c2ccccc2)C1
inactive: all assays above

CC(C)c1ccc2ncccc2c1
active: [4] 53.5 µM
inactive: all other assays above

COc1cc(O)c(C(=O)c2ccccc2)cc1S(=O)(=O)O
active: [16] 56 µM
not listed: [20]
inactive: all other assays above

CCCCCCCCCCCC(=O)N(C)CC(=O)O
active: [4] 97.5 µM | [5] 97.5 µM | [16] 14.3 µM
inactive: all other assays above

Cc1cc(C)c(C=O)c(C)c1
active: [10] 3.85 µM
inactive: all other assays above

CCCCC1CCC(=O)O1 (stereo unspecified)
inactive: all assays above

C=C(C)OC(C)=O
inactive: all assays above

CCCCCOC(=O)CCCCC
inactive: all assays above

COc1ccc(C(=O)c2ccccc2)c(O)c1
active: [4] 79.6 µM | [5] 115 µM | [7] 168 µM | [9] 158 µM | [14] 85.1 µM | [16] 5.69 µM
not listed: [17] | [18]
inactive: all other assays above

Clc1cc(Cl)c(Cl)c(Cl)c1Cl
active: [4] 50.7 µM
not listed: [15]
inactive: all other assays above

CC/C=C\CCOC(=O)c1ccccc1O
not listed: [16] | [18]
inactive: all other assays above

CC(C)OC(=O)c1ccccc1
not listed: [16]
inactive: all other assays above

CC(=O)OCCc1ccccc1
inactive: all assays above
